# Columns and labels:
# Test in all cases: DAPPL (digital affinity profiling via proximity ligation, sequencing); 10 mM Tris-HCl pH 7.5, 50 mM NaCl, 1 mM DTT, 4% glycerol, room temperature, 30 min; GST-TFs on glutathione beads, 16-mer random dsDNA library, 0.1% formaldehyde crosslink after washing; high values mean tight binding
# Details in all cases: protein: recombinant; tags: N-terminal GST; dsDNA, one strand shown
# FEV = biological target: T1, FEV (Homo sapiens, UniProt Q99581 1-238)
# T1 sequence: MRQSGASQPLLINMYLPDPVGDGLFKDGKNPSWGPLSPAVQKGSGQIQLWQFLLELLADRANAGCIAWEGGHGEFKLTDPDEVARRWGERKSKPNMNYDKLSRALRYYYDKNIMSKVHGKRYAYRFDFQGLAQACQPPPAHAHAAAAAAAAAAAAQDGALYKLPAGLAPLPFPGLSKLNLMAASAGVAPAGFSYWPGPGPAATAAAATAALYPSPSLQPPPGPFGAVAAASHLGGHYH
# Method in brief: (§1)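 Yeast served to express human transcription factors as GST fusions, which were then captured on glutathione beads and labelled with DNA barcodes. Pooled with a tag-only sample, they were incubated with 200 nmole of a 16-mer random double-stranded DNA library for 30 min at room temperature in Tris/NaCl/DTT/glycerol buffer, washed, crosslinked with 0.1% formaldehyde, ligated by proximity, amplified by PCR and sequenced. Dividing each hexamer's read frequency for a factor by its frequency for the tag-only sample gives the binding signal.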
# ETV5 = ETV5 (Homo sapiens, UniProt P41161 1-510)
# Chain of ETV5 (P41161 whole entry): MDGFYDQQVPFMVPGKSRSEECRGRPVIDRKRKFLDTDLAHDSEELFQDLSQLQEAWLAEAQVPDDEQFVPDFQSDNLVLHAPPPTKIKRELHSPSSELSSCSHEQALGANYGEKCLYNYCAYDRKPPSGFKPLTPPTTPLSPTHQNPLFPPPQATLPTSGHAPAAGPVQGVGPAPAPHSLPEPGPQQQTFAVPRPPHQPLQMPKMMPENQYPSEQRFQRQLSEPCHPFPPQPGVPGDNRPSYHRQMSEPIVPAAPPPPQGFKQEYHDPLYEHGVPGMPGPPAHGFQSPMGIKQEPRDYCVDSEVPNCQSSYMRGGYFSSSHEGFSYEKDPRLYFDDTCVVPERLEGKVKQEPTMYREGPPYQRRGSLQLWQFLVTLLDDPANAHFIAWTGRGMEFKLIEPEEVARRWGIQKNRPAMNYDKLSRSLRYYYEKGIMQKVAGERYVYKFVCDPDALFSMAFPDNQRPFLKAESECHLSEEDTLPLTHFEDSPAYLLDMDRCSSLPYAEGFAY
# Method in brief: as §1
# SPIC = biological target: T2, SPIC (Homo sapiens, UniProt Q8N5J4 1-248)
# T2 sequence: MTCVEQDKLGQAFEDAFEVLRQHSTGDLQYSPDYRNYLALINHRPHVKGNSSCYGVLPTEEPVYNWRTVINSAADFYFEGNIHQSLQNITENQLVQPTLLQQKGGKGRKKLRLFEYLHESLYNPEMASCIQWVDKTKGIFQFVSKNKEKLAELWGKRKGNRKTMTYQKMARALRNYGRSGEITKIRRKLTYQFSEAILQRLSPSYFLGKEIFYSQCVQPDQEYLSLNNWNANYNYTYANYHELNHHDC
# Method in brief: as §1
# ELF4 = ELF4 (Homo sapiens, UniProt Q99607 1-663)
# Chain of ELF4 (Q99607 whole entry): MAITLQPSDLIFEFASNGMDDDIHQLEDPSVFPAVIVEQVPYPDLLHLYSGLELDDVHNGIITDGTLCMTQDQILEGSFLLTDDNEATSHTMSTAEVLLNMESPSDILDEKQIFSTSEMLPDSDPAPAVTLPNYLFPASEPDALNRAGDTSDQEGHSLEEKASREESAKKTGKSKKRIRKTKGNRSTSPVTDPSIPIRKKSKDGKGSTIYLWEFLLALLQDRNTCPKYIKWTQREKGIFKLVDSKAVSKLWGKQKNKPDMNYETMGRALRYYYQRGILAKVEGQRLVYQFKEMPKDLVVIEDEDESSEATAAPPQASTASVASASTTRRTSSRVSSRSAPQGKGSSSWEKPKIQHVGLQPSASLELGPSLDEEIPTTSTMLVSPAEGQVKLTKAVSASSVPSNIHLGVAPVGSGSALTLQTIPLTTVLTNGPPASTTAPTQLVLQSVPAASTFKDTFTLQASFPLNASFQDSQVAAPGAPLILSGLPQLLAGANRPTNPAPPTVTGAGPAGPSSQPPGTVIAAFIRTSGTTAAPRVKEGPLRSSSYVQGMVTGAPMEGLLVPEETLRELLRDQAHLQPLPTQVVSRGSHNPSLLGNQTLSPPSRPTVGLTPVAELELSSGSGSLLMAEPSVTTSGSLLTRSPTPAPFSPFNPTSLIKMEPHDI
# Method in brief: as §1
# ELK4 = biological target: T3, ELK4 (Homo sapiens, UniProt P28324-2 1-405)
# T3 sequence: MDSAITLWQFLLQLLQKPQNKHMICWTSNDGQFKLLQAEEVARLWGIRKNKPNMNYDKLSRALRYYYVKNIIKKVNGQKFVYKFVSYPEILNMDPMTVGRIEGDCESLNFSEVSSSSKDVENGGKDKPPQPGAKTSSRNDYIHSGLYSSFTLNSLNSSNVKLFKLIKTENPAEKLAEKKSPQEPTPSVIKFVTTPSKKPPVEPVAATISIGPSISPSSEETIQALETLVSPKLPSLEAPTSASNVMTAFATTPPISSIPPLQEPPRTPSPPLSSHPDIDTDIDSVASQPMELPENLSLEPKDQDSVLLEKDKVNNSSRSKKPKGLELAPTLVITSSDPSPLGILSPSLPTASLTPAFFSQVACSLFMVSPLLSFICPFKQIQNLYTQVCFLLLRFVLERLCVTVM
# Method in brief: as §1
# ETV2 = biological target: T4, ETV2 (Homo sapiens, UniProt O00321 1-342)
# T4 sequence: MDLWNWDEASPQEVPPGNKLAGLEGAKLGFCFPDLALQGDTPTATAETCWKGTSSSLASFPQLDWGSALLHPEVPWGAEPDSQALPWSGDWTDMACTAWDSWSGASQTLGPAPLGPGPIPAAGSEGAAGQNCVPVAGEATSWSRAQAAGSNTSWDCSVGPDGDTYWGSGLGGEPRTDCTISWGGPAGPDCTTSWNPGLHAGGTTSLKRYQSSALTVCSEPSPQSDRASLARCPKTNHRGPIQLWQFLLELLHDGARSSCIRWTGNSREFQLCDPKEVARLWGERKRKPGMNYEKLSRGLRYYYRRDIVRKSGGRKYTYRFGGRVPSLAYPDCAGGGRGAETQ
# Method in brief: as §1
# ELF3 = biological target: T5, ELF3 (Homo sapiens, UniProt P78545 1-371)
# T5 sequence: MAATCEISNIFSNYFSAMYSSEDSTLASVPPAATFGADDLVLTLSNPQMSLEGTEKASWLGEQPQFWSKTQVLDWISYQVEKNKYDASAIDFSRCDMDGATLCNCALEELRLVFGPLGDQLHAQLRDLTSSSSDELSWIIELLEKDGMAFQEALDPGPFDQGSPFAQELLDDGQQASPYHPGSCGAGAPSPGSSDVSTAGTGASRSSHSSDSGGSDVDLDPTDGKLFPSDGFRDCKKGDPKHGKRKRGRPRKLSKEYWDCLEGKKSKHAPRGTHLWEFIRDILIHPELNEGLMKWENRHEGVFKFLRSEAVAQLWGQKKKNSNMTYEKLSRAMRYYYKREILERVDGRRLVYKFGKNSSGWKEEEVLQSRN
# Method in brief: as §1
# ETV1 = ETV1 (Homo sapiens, UniProt P50549 1-477)
# Chain of ETV1 (P50549 whole entry): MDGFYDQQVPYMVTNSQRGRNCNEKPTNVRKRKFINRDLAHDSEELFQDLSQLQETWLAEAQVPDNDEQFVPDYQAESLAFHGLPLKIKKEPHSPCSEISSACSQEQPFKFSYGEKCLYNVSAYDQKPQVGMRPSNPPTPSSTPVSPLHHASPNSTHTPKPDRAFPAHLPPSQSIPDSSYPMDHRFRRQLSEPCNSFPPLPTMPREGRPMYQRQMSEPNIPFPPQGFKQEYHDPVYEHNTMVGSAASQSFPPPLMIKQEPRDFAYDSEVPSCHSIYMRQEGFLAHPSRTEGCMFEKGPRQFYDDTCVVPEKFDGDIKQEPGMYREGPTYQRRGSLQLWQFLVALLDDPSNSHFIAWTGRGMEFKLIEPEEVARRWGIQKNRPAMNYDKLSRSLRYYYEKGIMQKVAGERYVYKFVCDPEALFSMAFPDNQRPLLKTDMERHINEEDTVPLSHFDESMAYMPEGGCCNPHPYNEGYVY
# Method in brief: as §1
# ERF = biological target: T6, ERF (Homo sapiens, UniProt P50548 1-548)
# T6 sequence: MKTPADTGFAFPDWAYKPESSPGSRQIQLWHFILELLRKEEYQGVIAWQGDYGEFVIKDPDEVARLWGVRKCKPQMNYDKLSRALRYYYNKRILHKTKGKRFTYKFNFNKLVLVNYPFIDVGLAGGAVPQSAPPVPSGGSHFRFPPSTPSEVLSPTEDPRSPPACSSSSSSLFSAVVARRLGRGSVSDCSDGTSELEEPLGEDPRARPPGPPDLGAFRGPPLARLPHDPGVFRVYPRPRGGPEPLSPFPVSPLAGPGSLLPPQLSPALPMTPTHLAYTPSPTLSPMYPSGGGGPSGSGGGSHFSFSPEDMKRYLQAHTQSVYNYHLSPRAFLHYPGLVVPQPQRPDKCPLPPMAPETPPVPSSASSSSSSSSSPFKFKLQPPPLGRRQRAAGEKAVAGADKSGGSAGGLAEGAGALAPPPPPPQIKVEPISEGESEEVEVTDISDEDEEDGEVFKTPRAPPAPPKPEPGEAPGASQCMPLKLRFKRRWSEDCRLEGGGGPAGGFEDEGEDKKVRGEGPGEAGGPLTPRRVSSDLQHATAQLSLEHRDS
# Method in brief: as §1
# ETV3L = biological target: T7, ETV3L (Homo sapiens, UniProt Q6ZN32 1-361)
# T7 sequence: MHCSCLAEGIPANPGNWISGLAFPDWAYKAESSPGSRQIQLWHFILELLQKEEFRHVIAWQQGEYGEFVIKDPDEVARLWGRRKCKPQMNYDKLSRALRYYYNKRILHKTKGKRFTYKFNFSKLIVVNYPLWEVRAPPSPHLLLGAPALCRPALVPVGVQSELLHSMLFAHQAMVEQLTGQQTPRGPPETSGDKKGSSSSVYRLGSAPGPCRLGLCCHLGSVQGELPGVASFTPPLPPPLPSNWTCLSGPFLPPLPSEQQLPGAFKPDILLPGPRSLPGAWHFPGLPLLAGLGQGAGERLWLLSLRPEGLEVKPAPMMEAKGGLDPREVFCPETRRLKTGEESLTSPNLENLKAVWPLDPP
# Method in brief: as §1
# ETS2 = biological target: T8, ETS2 (Homo sapiens, UniProt P15036 1-469)
# T8 sequence: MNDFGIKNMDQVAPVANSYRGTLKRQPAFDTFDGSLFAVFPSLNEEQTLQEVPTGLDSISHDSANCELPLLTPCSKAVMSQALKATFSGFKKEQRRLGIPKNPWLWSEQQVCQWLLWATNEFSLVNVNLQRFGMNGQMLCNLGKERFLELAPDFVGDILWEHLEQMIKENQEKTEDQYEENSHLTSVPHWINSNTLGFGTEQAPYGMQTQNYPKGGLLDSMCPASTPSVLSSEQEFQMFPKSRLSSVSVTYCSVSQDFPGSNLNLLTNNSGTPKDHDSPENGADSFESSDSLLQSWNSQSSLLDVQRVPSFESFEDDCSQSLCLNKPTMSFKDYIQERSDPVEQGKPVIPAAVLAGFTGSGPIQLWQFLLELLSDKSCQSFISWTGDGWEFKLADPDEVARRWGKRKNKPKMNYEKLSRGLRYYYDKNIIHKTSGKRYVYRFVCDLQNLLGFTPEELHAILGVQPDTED
# Method in brief: as §1
# SPDEF = biological target: T9, SPDEF (Homo sapiens, UniProt O95238 1-335)
# T9 sequence: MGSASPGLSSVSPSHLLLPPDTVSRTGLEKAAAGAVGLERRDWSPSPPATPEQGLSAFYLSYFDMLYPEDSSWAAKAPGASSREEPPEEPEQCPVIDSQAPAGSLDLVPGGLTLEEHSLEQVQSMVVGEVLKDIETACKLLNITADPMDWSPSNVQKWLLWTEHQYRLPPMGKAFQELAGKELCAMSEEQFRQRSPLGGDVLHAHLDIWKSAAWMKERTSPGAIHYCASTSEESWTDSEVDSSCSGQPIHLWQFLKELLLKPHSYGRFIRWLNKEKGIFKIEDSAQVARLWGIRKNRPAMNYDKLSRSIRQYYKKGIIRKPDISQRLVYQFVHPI
# Method in brief: as §1
# ETV7 = biological target: T10, ETV7 (Homo sapiens, UniProt Q9Y603 1-341)
# T10 sequence: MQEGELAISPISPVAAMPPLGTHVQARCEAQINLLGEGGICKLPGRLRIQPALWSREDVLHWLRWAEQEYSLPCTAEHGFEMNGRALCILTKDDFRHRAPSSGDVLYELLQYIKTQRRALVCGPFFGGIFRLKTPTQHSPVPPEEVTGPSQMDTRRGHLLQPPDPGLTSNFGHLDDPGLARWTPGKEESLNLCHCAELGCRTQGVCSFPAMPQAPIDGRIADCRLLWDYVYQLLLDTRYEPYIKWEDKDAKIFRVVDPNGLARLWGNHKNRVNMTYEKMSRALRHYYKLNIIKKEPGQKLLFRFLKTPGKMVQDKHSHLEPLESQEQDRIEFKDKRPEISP
# Method in brief: as §1
# ELF5 = biological target: T11, ELF5 (Homo sapiens, UniProt Q9UKW6-2 1-255)
# T11 sequence: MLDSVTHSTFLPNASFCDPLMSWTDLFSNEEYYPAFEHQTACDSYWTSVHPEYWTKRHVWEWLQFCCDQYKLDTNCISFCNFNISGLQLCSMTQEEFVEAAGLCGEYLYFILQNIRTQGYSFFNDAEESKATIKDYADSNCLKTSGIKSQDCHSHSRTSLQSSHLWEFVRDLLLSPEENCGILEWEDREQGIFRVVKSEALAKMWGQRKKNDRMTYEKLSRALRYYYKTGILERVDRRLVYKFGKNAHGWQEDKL
# Method in brief: as §1
# ETV3 = biological target: T12, ETV3 (Homo sapiens, UniProt P41162-2 1-143)
# T12 sequence: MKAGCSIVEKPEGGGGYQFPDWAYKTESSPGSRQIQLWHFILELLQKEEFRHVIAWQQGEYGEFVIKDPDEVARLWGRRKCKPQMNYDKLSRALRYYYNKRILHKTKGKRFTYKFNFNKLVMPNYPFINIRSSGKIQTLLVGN
# Method in brief: as §1
# ETV6 = ETV6 (Homo sapiens, UniProt P41212 1-452)
# Chain of ETV6 (P41212 whole entry): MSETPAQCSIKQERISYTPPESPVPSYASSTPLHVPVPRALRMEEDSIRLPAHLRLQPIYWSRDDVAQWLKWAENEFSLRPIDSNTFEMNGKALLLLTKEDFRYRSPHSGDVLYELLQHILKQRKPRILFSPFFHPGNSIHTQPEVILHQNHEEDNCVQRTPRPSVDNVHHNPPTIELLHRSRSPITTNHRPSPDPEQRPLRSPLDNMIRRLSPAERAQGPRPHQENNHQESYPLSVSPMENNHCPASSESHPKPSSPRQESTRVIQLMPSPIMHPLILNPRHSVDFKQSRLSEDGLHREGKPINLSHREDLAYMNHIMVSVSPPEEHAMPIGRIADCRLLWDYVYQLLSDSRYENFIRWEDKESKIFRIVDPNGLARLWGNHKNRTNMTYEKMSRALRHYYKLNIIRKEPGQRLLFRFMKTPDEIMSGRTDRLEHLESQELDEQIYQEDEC
# Method in brief: as §1
Sequence,binding signal (FEV),binding signal (ETV5),binding signal (SPIC),binding signal (ELF4),binding signal (ELK4),binding signal (ETV2),binding signal (ELF3),binding signal (ETV1),binding signal (ERF),binding signal (ETV3L),binding signal (ETS2),binding signal (SPDEF),binding signal (ETV7),binding signal (ELF5),binding signal (ETV3),binding signal (ETV6)
TGTGCC,"1.2 fold enrichment (6-mer frequency, TF over GST control)","1.21 fold enrichment (6-mer frequency, TF over GST control)","1.12 fold enrichment (6-mer frequency, TF over GST control)","1.17 fold enrichment (6-mer frequency, TF over GST control)","1.32 fold enrichment (6-mer frequency, TF over GST control)","1.23 fold enrichment (6-mer frequency, TF over GST control)","1.03 fold enrichment (6-mer frequency, TF over GST control)","1.05 fold enrichment (6-mer frequency, TF over GST control)","1.01 fold enrichment (6-mer frequency, TF over GST control)","1.19 fold enrichment (6-mer frequency, TF over GST control)","1.07 fold enrichment (6-mer frequency, TF over GST control)","1.17 fold enrichment (6-mer frequency, TF over GST control)","1.04 fold enrichment (6-mer frequency, TF over GST control)","1.05 fold enrichment (6-mer frequency, TF over GST control)","1.13 fold enrichment (6-mer frequency, TF over GST control)","1.21 fold enrichment (6-mer frequency, TF over GST control)"
CGCACT,"1.32 fold enrichment (6-mer frequency, TF over GST control)","1.28 fold enrichment (6-mer frequency, TF over GST control)","1.04 fold enrichment (6-mer frequency, TF over GST control)","1.29 fold enrichment (6-mer frequency, TF over GST control)","1.1 fold enrichment (6-mer frequency, TF over GST control)","1.29 fold enrichment (6-mer frequency, TF over GST control)","1.26 fold enrichment (6-mer frequency, TF over GST control)","1.23 fold enrichment (6-mer frequency, TF over GST control)","1.21 fold enrichment (6-mer frequency, TF over GST control)","1.29 fold enrichment (6-mer frequency, TF over GST control)","1.18 fold enrichment (6-mer frequency, TF over GST control)","1.1 fold enrichment (6-mer frequency, TF over GST control)","1.27 fold enrichment (6-mer frequency, TF over GST control)","1.23 fold enrichment (6-mer frequency, TF over GST control)","1.39 fold enrichment (6-mer frequency, TF over GST control)","1.25 fold enrichment (6-mer frequency, TF over GST control)"
AGCAGC,"1.12 fold enrichment (6-mer frequency, TF over GST control)","1.18 fold enrichment (6-mer frequency, TF over GST control)","1.11 fold enrichment (6-mer frequency, TF over GST control)","1.14 fold enrichment (6-mer frequency, TF over GST control)","1.05 fold enrichment (6-mer frequency, TF over GST control)","1.07 fold enrichment (6-mer frequency, TF over GST control)","1.08 fold enrichment (6-mer frequency, TF over GST control)","1.17 fold enrichment (6-mer frequency, TF over GST control)","1.08 fold enrichment (6-mer frequency, TF over GST control)","1.09 fold enrichment (6-mer frequency, TF over GST control)","1.2 fold enrichment (6-mer frequency, TF over GST control)","1.02 fold enrichment (6-mer frequency, TF over GST control)","1.19 fold enrichment (6-mer frequency, TF over GST control)",–,"1.08 fold enrichment (6-mer frequency, TF over GST control)","1.04 fold enrichment (6-mer frequency, TF over GST control)"

# — paper PMC7862700, “An all-to-all approach to the identification of sequence-specific readers for epigenetic DNA modifications on cytosine”
